Some test systems named below: K-562 leukemia; MALME-3M melanoma; MDA-MB-231 breast; RXF 393 renal; SF-268 CNS; SF-295 CNS; SF-539 CNS; UACC-257 melanoma; M14 melanoma; HCT-15 colon; HT29 colon; SNB-75 CNS; SNB-19 CNS; U251 CNS; PC-3 prostate; SK-MEL-5 melanoma; UACC-62 melanoma; LOX IMVI melanoma; SK-MEL-28 melanoma; SK-MEL-2 melanoma.
Holding throughout (test): NCI-60 one-dose screen, 48 h (100 = growth as untreated, 0 = no growth, -100 = all killed)
Common to all, as to conditions: 10 µM

The panel holds about 83,000 compounds, 20% with a hit somewhere; the sample as a whole holds those more often.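 Activity criterion: percent growth below 10, measured after cells in 96-well plates were exposed to a single compound concentration for 48 hours.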 A number with no mark means an inactive call. Activity calls are given as the source filed them.

In the case of `CCOC(=O)N1C/C(=C/c2ccc(OC)cc2)C(=O)/C(=C/c2ccc(OC)cc2)C1`, the growth in the test on K-562 leukemia is -2.17% (active); in the test on MALME-3M melanoma, 34.2%; in the test with MDA-MB-231 breast it was 30.6%; in the test with RXF 393 renal it was -44.4% (active); in the test with SF-268 CNS, 38.2%; in the test on SF-295 CNS it was 24.5%. Besides, the growth in the test with SF-539 CNS is 39.4%; in the test on UACC-257 melanoma it was 42.9%; with M14 melanoma, -40.8% (active); in the test with HCT-15 colon, 3.06% (active); in the test with HT29 colon it was -58.4% (active); with SNB-75 CNS it was 48.8%. For the same molecule, the growth in the test with SNB-19 CNS was 78%; with U251 CNS it was 12%; in the test with PC-3 prostate it was 46.5%; in the test on SK-MEL-5 melanoma, 21.6%; in the test with UACC-62 melanoma, 44.6%; with LOX IMVI melanoma it was -72.2% (active). For the same molecule, the growth was 58.6% in the test with SK-MEL-28 melanoma and 75.1% in the test with SK-MEL-2 melanoma.

With `S=c1[nH]ccn1-c1c(Cl)cccc1Cl`, the growth in the test with K-562 leukemia was 103%; in the test on MALME-3M melanoma it was 109%; with MDA-MB-231 breast, 102%; in the test with RXF 393 renal it was 106%; in the test on SF-268 CNS it was 118%; with SF-295 CNS, 99.1%. In addition, the growth with SF-539 CNS was 94.4%; with UACC-257 melanoma, -4.51% (active); in the test with M14 melanoma, 98.1%; in the test on HCT-15 colon, 100%; with HT29 colon, 105%; with SNB-75 CNS, 102%. For the same molecule, the growth with SNB-19 CNS is 90.9%; in the test with U251 CNS, 104%; with PC-3 prostate, 106%; in the test with SK-MEL-5 melanoma, 106%; in the test on UACC-62 melanoma, 97.3%; in the test with LOX IMVI melanoma, 99%. The growth with SK-MEL-28 melanoma is 101%; in the test with SK-MEL-2 melanoma, 140%.

Regarding `O=C(Nc1ccc(CN2CCc3nc4cc(O)c(O)cc4cc32)cc1)c1ccc(Cl)c(Cl)c1`, the growth with K-562 leukemia is 115%; in the test on MALME-3M melanoma it was 93%; in the test on MDA-MB-231 breast, 103%; in the test with RXF 393 renal, 89.4%; in the test on SF-268 CNS it was 96.6%; in the test on SF-295 CNS, 101%. Also, the growth was 94.2% in the test on SF-539 CNS; 103% with UACC-257 melanoma; 98.4% in the test with M14 melanoma; 101% in the test on HCT-15 colon; 109% in the test with HT29 colon; 89.2% in the test with SNB-75 CNS. Moreover, the growth with SNB-19 CNS is 96.7%; in the test on U251 CNS, 105%; in the test on PC-3 prostate it was 101%; with SK-MEL-5 melanoma it was 90.7%; in the test with UACC-62 melanoma it was 97%; with LOX IMVI melanoma it was 104%. The figures for the growth in the test on SK-MEL-28 melanoma and with SK-MEL-2 melanoma were 96.8% and 105%, respectively.

For `COc1cc(-c2cc(/C=C/C(=O)c3ccc(N)cc3)[nH]n2)cc(OC)c1OC`, the growth in the test on K-562 leukemia is 10.9%; in the test with MALME-3M melanoma, 58.3%; in the test with MDA-MB-231 breast it was -2.03% (active); in the test on RXF 393 renal, -23.2% (active); in the test on SF-268 CNS, -9.2% (active); in the test with SF-295 CNS, 22.9%. The growth in the test with SF-539 CNS is -64.1% (active); in the test with UACC-257 melanoma, 29.2%; in the test with M14 melanoma it was 34.8%; with HCT-15 colon it was -22.3% (active); with HT29 colon it was 2.34% (active); in the test with SNB-75 CNS, 8.6% (active). Further, the growth in the test with SNB-19 CNS was 36.6%; with U251 CNS, -58.4% (active); with PC-3 prostate, 11.1%; with SK-MEL-5 melanoma it was 11.8%; in the test with UACC-62 melanoma, 20.6%; in the test with LOX IMVI melanoma it was -52.3% (active). In addition, the figures for the growth with SK-MEL-28 melanoma and in the test with SK-MEL-2 melanoma were 6.59% (active) and 28.6%, respectively.

In the case of `CC/C(C)=C(\C)C(=O)O`, the growth in the test on K-562 leukemia is 100%; in the test with MALME-3M melanoma, 99.7%; in the test with MDA-MB-231 breast it was 111%; in the test with RXF 393 renal, 110%; in the test on SF-268 CNS, 105%; in the test with SF-295 CNS, 94.7%. Moreover, the growth was 104% with SF-539 CNS; 91.7% with UACC-257 melanoma; 104% with M14 melanoma; 107% with HCT-15 colon; 106% in the test with HT29 colon; 94.5% in the test with SNB-75 CNS. Moreover, the growth with SNB-19 CNS is 112%; in the test with U251 CNS, 105%; in the test with PC-3 prostate it was 104%; in the test on SK-MEL-5 melanoma, 103%; in the test on UACC-62 melanoma, 112%; in the test on LOX IMVI melanoma it was 92.7%. The results for the growth with SK-MEL-28 melanoma and in the test with SK-MEL-2 melanoma were 111% and 102%, respectively.

Turning to `COc1cc(/C=C/C(=O)c2ccc(Cl)cc2)ccc1OS(=O)(=O)c1ccc(C)cc1`, the growth is 14.9% in the test with K-562 leukemia; 101% in the test with MALME-3M melanoma; 90.9% in the test on MDA-MB-231 breast; 117% in the test on RXF 393 renal; 102% in the test with SF-268 CNS; 94.2% with SF-295 CNS. The growth in the test on SF-539 CNS was 111%; in the test with UACC-257 melanoma, 110%; with M14 melanoma, 105%; in the test with HCT-15 colon, 66%; in the test with HT29 colon, 28.5%; in the test with SNB-75 CNS, 105%. In addition, the growth in the test with SNB-19 CNS is 98.5%; with U251 CNS, 83.7%; in the test on PC-3 prostate it was 76.1%; with SK-MEL-5 melanoma it was 100%; in the test on UACC-62 melanoma, 79.4%; in the test on LOX IMVI melanoma it was 2.55% (active). Further, the growth in the test with SK-MEL-28 melanoma is 106%; in the test with SK-MEL-2 melanoma, 108%.

On to `Cc1ccc(-c2n[nH]c(=O)c3noc(-c4ccc(C)cc4)c23)cc1`, for which the growth was 13.2% in the test on K-562 leukemia; 26.4% in the test on MALME-3M melanoma; 58.1% in the test on MDA-MB-231 breast; 38% in the test on RXF 393 renal; 53.5% with SF-268 CNS; 49.3% in the test with SF-295 CNS. The growth with SF-539 CNS is 3% (active); with UACC-257 melanoma it was 55.9%; with M14 melanoma it was 28.8%; in the test on HCT-15 colon, 33.1%; with HT29 colon it was 6.9% (active); in the test with SNB-75 CNS, -15% (active). In addition, the growth in the test with SNB-19 CNS was 56%; in the test with U251 CNS, 27.7%; in the test on PC-3 prostate, 28%; in the test on SK-MEL-5 melanoma, 15.9%; with UACC-62 melanoma, 28.6%; in the test on LOX IMVI melanoma, 44%. Also, the growth is 52% in the test with SK-MEL-28 melanoma and 9.04% (active) with SK-MEL-2 melanoma.

Take `N#CCCN(NC(=O)OCc1ccccc1)C(=O)OCc1ccccc1`: the growth in the test with K-562 leukemia is 106%; in the test on MALME-3M melanoma, 105%; in the test with MDA-MB-231 breast, 113%; in the test on RXF 393 renal it was 111%; in the test on SF-268 CNS, 106%; with SF-295 CNS, 99.1%. Also, the growth was 106% in the test with SF-539 CNS; 107% with UACC-257 melanoma; 103% in the test with M14 melanoma; 107% in the test with HCT-15 colon; 106% with HT29 colon; 81.4% in the test with SNB-75 CNS. In addition, the growth in the test with SNB-19 CNS is 108%; in the test with U251 CNS it was 102%; in the test with PC-3 prostate, 93.4%; in the test on SK-MEL-5 melanoma, 108%; in the test with UACC-62 melanoma it was 101%; with LOX IMVI melanoma, 94.3%. Besides, the growth in the test on SK-MEL-28 melanoma is 119%; with SK-MEL-2 melanoma it was 106%.
